# Measured values published in PubChem BioAssay AID595 (National Center for Advancing Translational Sciences (NCATS), 2007).
# The campaign covered roughly 71,000 compounds. About 310 (0.44%) were called active. About 5% were inconclusive and are not listed. The sample holds actives, similar compounds and a random draw of the others, so the mix is not that of the screen. The call rests on the fitted dose curve; in most records, active means well fitted curve in either direction with a large enough effect; inconclusive means small, poorly fitted or top-dose-only effect, or another doubt; inactive means flat fitted curve, though single readings scatter.
# System: Hsp90 C-terminal peptide / TPR2A (Hop) interaction, human
# Test: qHTS Assay for Disrupters of an Hsp90 Co-Chaperone Interaction
# Conditions: AlphaScreen TPR2A-His6 binding biotin-Hsp90 C-terminal peptide; series mostly up to 57 µM; activity change, negative = inhibition: at the top concentration
# From the text: NIH Chemical Genomics Center [NCGC]
# NIH Molecular Libraries Screening Centers Network [MLSCN]
# Hsp90 (heat shock protein 90) is the essential molecular chaperone and it accounts for 1-2% of all cytosolic proteins and is critical for the activity of diverse cellular proteins that are involved in a variety of cellular processes, including development, cell cycle, and steroid hormone signaling. Its client proteins include signaling kinases such as IGF1R, Akt, v-Src, Raf-1; regulators of cell survival such as Bcr-Abl; and transcription factors such as mutated p53, estrogen and progesterone receptors. Hsp90 has emerged as an important target for cancer treatment due to its essential role in maintaining transformation and regulating the function of oncogenic signaling proteins.
# The in vivo function of Hsp90 is regulated by the binding and hydrolysis of ATP at its N-terminal. Geldanamycin binds to ATP site and inhibit Hsp90 function. Geldanamycin and its analogues are under clinical trials in cancer patients.
# This domain contains the binding site for tetratricopeptide repeat (TPR) domains on HOP (Hsp Organizing Protein). TPR is a structural motif used by a significant number of cochaperones by which the in vivo function of Hsp90 is regulated. TPR2A on HOP binds specifically to MEEVD motif of the C-terminal of Hsp90.
# A homogeneous AlphaScreen is developed to assess the interaction between TPR2A and MEEVD motif of the C-terminal of Hsp90 by using the isolated TPR2A domain and a synthesized 20mer Hsp90 C terminal peptide. AlphaScreen is two bead-based proximity-dependent chemical energy transfer luminescent assay platform. TPR2A-His-6 and biotinylated Hsp90 C terminal peptide will bring streptavidin donor beads and nickel chelate acceptor beads to a proximity range (less than 200 nm), and subsequently lead a chemical luminescent reaction upon exciting donor beads with 680 nm laser. Inhibition of TPR2A and MEEVD motif interaction by small molecules could attenuate or abolish this chemical luminescent reaction.
# Counter screening: Biotinylated-His-6 (PerkinElmer) can be utilized as a counter screen, as it serves as a linker to bring streptavidin beads and nickel chelate beads together. The counter screen can exclude alpha screen platform false positives due to small molecules being metal chelators, biotin analogues and imidazole analogues, or due to interfering with oxygen release from donor beads. Such an assay should be utilized to qualify any activity observed in this screen.
# NCGC Assay Protocol Summary:
# The assay was performed on 1536-well white plate (untreated solid bottom). Liquids were dispensed by 1536-well plate washer (Kalypsys, San Diego, CA). Plates were read on EnVision (PerkinElmer, Boston, MA).TPR2A-His6 was produced using a bacteria expression system and purified using a well developed method (Ghosh et al., 2000). Hsp90 C terminal 20-mer peptide with or without an N-terminal biotin group are synthesized using automated solid phase synthesis by the Yale Keck facility. The composition of assay buffer was (in mM) 25 HEPES, 100 KCl, 2 MgCl2 and 2 DTT; 0.1% BSA and 0.01% Tween-20. TPR2A-His6 binding to biotin-Hsp90 will bring streptavidin donor beads and nickel chelate acceptor beads (PerkinElmer) together and can be measured by Alpha reading by EnVision (PerkinElmer). Free Hsp90 blocks biotin-Hsp90 binding to TPR2 and serves as a positive control in the current asssay.
# The assay was performed at room temperature. All compounds were screened as titrations from […] to 46 uM final concentration. The assay was performed in 1536-well format plates (untreated white solid bottom, Corning Inc.) as follows:
# Sequence,Parameter,Value,Description
# 1,Reagent,3 uL TPR2A-His6,Final concentration was 5nM
# 2,Compound,23 nL,Final titration was from 0.7 nM to 46 uM
# 3,Time,15 minutes,Room temperature
# 4,Reagent,1 uL biotin-Hsp90,With and without free Hsp90. Final concentration was 10 nM for biotin-Hsp90 and 10uM for free Hsp90.
# 5,Time,1 hour,Room temperature
# […]
# On the % scale 0 is the no-effect control and ±100 the full control effect; potency means the concentration at half of the fitted maximal effect.
Structure (SMILES),"activity change, negative = inhibition",Potency
Nc1ccccc1N,0.745% (inactive),–
O=C(c1cccc2ccccc12)N1CCN(c2ccccc2F)CC1,1.86% (inactive),–
COc1ccc2oc(=O)c(C(=O)N3CCN(c4ccccc4F)CC3)cc2c1,-5.42% (inactive),–
S=c1[nH]nc(SCc2ccccc2Cl)c2[nH]cnc12,-1.97% [at 11 µM] (inactive),–
CCCOC(=O)Nc1ccccc1C(N)=O,-3.39% (inactive),–
N=C(CC(=O)Nc1ccccn1)c1ccccc1,-0.76% [at 11 µM] (inactive),–
COc1ccc(-n2c(=O)c(-c3cn(C)c4ccccc34)nc3cnc(OC)nc32)cc1,-7% (inactive),–
O=C(O)[C@@H]1[C@@H](C(=O)O)[C@]23C[C@@]2(C(=O)O)[C@]2(C(=O)O)CCC3=C3CCCC312,0.013% [at 11 µM] (inactive),–
CCCn1c(-c2ccc(F)cc2)nc2c(NC3CCN(Cc4ccccc4)C3)nc(C)nc21 (stereo not drawn),-16.3% (inactive),–
Cc1cccc(CNc2cc(-c3ccccc3Cl)ncn2)c1,6.04% (inactive),–
O=c1c(-c2ccc(F)cc2)nc2cncnc2n1-c1ccccc1,-0.766% (inactive),–
CCOC(=O)CSc1nnc(CNc2ccc(F)cc2)o1,-0.588% (inactive),–
S=c1c2[nH]cnc2ncn1CCSc1ncnc2nc[nH]c12,-3.58% [at 11 µM] (inactive),–
CC(C)C[C@@H](CC(=O)N[C@@H](CCC(=O)O)CC(=O)O)NC(=O)[C@@H]1CCCC[C@H]1NC(=O)C[C@@H](NC(=O)C[C@H](Cc1c[nH]c2ccccc12)NC(=O)[C@@H]1CCCC[C@H]1N)C(C)C,–,5.01 µM (active)
O=C(c1ccco1)N1CCC2(CC1)CCN(c1ncccn1)CC2,0.252% (inactive),–
COC(=O)c1c(-c2ccc(C)cc2)csc1N,-5.56% (inactive),–
Cn1cc(-c2nc3cncnc3n(-c3ccccc3)c2=O)c2ccccc21,12.7% (inactive),–
Cc1cc(C)c2nc(N3CCCC3)c(C#N)cc2c1,3.01% (inactive),–
Cc1ccc(Br)cc1,1.28% (inactive),–
COC(=O)C1(C)C=CCN1C(=O)c1ccccc1 (stereo not drawn),-3.13% (inactive),–
CC(=O)/C(C)=N\O,0.893% (inactive),–

Structure (SMILES),"activity change, negative = inhibition",Potency
CC1(C)S[C@@H]2[C@@H](NC(=O)[C@@H](N)c3ccccc3)C(=O)N2[C@H]1C(=O)O,-8.43% (inactive),–
COC(=O)c1ccccc1NC(=O)c1cncc(Br)c1,19.5% (inactive),–
COc1ccc(Cl)cc1NC(=O)C1CC(=O)N(c2ccc(F)cc2)C1 (stereo not drawn),-6.06% (inactive),–
Cc1ccc(S(=O)(=O)Cn2nnnc2CN2CCN(Cc3ccc4c(c3)OCO4)CC2)cc1,-1.83% (inactive),–
c1ccc2c(c1)-c1ccccc1C2N1CC2CCC(CC2)C1,2.37% [at 11 µM] (inactive),–
N=c1c2c3c(sc2ncn1N)CCCCC3,-0.172% (inactive),–
C(=C\c1ccccc1)/CSc1nnc(-c2cccnc2)n1Cc1ccco1,-3.91% (inactive),–
O=C(NCC12CC3CC(C1)CC(CNC(=O)N1CCCC1)(C3)C2)N1CCCC1,-1.73% (inactive),–
COCCn1c(=O)c(CCc2ccccc2)nc2cnc(N3CCNCC3)nc21,-2.61% (inactive),–
CCN(CC)S(=O)(=O)N1CCC(C(=O)NC(C)CCc2ccccc2)CC1 (stereo not drawn),inactive,–
CCCCC[C@H](O)CCCC(=O)O,-7.89% (inactive),–
CCn1c(=N)c(C(=O)NCCCOC)cc2c(=O)n3cccc(C)c3nc21,-6.79% (inactive),–
O=C(Nc1c[nH]c(=O)[nH]c1=O)Oc1ccccc1,1.58% [at 11 µM] (inactive),–
CN(C)CCCn1c2ccccc2c2cnccc21,-5.16% [at 11 µM] (inactive),–
CN1CCN(c2ncc3nc(-c4ccc(Cl)cc4)c(=O)n(-c4ccccc4)c3n2)CC1,-0.003% (inactive),–
C[C@@H]1O[C@@H](O[C@@H]2[C@@H](O)[C@H](OCCc3ccc(O)c(O)c3)O[C@H](CO[C@@H]3O[C@H](CO)[C@@H](O)[C@H](O)[C@H]3O)[C@H]2OC(=O)/C=C/c2ccc(O)c(O)c2)[C@H](O)[C@H](O)[C@H]1O,-0.838% (inactive),–
O/N=C1\CC2(Cc3nonc31)OCCO2,-2.81% (inactive),–
O=C(O)C1CCCN1S(=O)(=O)c1ccc2c(c1)CCC2 (stereo not drawn),0.639% (inactive),–
Cc1ccccc1N1CCN(S(=O)(=O)C[C@@]23CC[C@H](C[C@H]2NC(=O)[C@@H](N)CCS(C)(=O)=O)C3(C)C)CC1,-8.53% (inactive),–
CCCCCCCCCCCC(=O)O,-1.69% (inactive),–
Cc1ccc(S(=O)(=O)Nc2ccccc2CNc2c(C)n(C)n(-c3ccccc3)c2=O)cc1,-1.54% (inactive),–

Structure (SMILES),"activity change, negative = inhibition",Potency
COc1cc([C@H]2c3cc4c(cc3[C@@H](O[C@@H]3O[C@H]5CO[C@@H](C)O[C@]5(O)C[C@H]3O)[C@@H]3COC(=O)[C@H]23)OCO4)cc(OC)c1O,-4.89% (inactive),–
O=C(COc1ncnc2ccccc12)NC(=O)NCc1ccccc1,2.77% (inactive),–
NS(=O)(=O)c1ccc(NS(=O)(=O)/C=C/c2ccccc2)cc1,0.079% (inactive),–
CCOC(=O)C(CCOc1cccc(CC)c1)C(=O)OCC,–,25.1 µM [activator] (active)
Cc1c(O)c(Br)c(C)c(O)c1Br (tested in a mixture with another compound),-3.86% [at 11 µM] (inactive),–
C#CCN1CC(C)/C(=N/O)CC1C (stereo not drawn),0.89% (inactive),–
COc1ccc2[nH]cc(CCNc3ncnc4ccc(-c5ccccc5CN(C)C)cc34)c2c1,-21.4% (inactive),–
O=C(c1ccncc1)N1CCC2(CCN(Cc3cc(C(F)(F)F)cc(C(F)(F)F)c3)CC2)CC1,-0.985% (inactive),–
COc1ccc(C(=O)Nc2c(N)nc(SCC(=O)N3CCC(C)CC3)[nH]c2=O)cc1OC,-3.46% (inactive),–
NCC(=O)[C@@H](O)[C@H](O)[C@H](O)CO,-1.57% [at 11 µM] (inactive),–
COC(=O)[C@@]1(Cc2ccc(OC)cc2)[C@H]2c3cc(C(=O)N4CCCC4)n(Cc4ccc(OC(F)(F)F)cc4)c3C[C@H]2CN1C(=O)c1ccccc1,-21% (inactive),–
COc1ccccc1CNc1ccnc(-c2c(C)noc2C)n1,3.49% (inactive),–
COc1ccc(OC)c(CN2C(=O)CCC2(C)C(=O)NC2CCCCCC2)c1 (stereo not drawn),-12.8% (inactive),–
O=c1cc(-c2ccc(O)c(O)c2)oc2cccc(O)c12,-19.6% (inactive),–
COCCNc1cc(-c2c(C)noc2C)ncn1,-2.68% (inactive),–
CC(=O)Nc1ccc(S(=O)(=O)N2CCC(N(C)CCC(C)C)CC2)cc1,-3.29% (inactive),–
CCOC(=O)c1c(NC(=O)CSc2nnc(CN3CCOCC3)n2C)sc2c1CCCC2,-2.12% (inactive),–
COc1ccc(-c2nc3cnc(OC)nc3n(Cc3ccc(F)cc3)c2=O)cc1,-3.6% (inactive),–
CC(C)CC1(C(=O)NCc2ccccn2)C=CCN1C(=O)c1ccccc1 (stereo not drawn),-3.81% (inactive),–
Cc1noc(C)c1-c1cc(NCc2cccnc2)ncn1,-0.41% (inactive),–
N[C@H](C(=O)O)c1ccc(C(=O)O)c(O)c1,-1.81% (inactive),–
